# Assay results: PubChem BioAssay (Tox21)
# Inconclusive results are not listed. A call without a number means that no potency is given here. Unmarked numbers belong to inactive results. Calls of active or inactive are those of the source. The call rests on the fitted dose curve; in most records, active means well fitted cell-killing curve with a large enough effect in the repeat runs; inconclusive means weak or mixed curves, or effect the other way; inactive means no such curve, though single readings can be large or run the other way.
# Experiment: qHTS assay to identify small molecule antagonists of the sonic hedgehog signaling (Shh) pathway - cell viability counter screen (AID 1259367); further: nearly all actives have a fitted effect of over 55% in size
# Conditions: NIH/3T3 Gli1-Luc viability, CellTiter-Fluor, 24 h; series mostly up to 92.4 µM
# Excerpt: National Center for Advancing Translational Sciences [NCATS]
# NIH Chemical Genomics Center [NCGC]
# U.S. Environmental Protection Agency [EPA]
# National Institutes of Environmental Health Sciences [NIEHS]
# National Toxicology Program [NTP]
# U.S. Food and Drug Administration [FDA]
# The sonic hedgehog (Shh) pathway is essential for normal embryonic development. Dysregulation of the Shh pathway can cause severe developmental defects in organs. Therefore chemicals that interfere with the pathway are potential developmental toxicants. A cell line designated 3T3Gli1-Luc (DMB/OARSA/CFSAN/FDA, Laurel, MD), a NIH/3T3 derived clone containing stably integrated Gli1-Luc reporter is used to detect chemical interference of the Shh pathway, by changes in the expression of the firefly Luc gene under the control of the Gli1 transcriptional response element. This cell line was used to screen Tox21 libraries for identifying and prioritizing the potential developmental toxicants that interfere Shh pathway. Conditioned medium-stimulated mode was used to screen for chemicals inhibiting Shh signaling. The cytotoxicity of the compounds was tested in parallel by measuring the cell viability using CellTiter-Fluor assay system (Promega, Madison, WI) in the same wells.
# Tox21 Assay Protocol Summary:
# 3T3 Gli1-Luc cells were dispensed at 2,000 per well in 5uL of culture medium into white solid bottom 1536-well plates (Greiner Bio-One, Monroe, NC) using a Multidrop Combi (Thermo Scientific, Waltham, MA) dispenser. The assay plates were incubated at 37 C and 5% CO2 for 4hr, and then 23nL of compounds dissolved in DMSO and positive control were transferred using a Pintool station (Wako, San Diego, CA). The compound transfer was followed by the addition of 1ul conditioned medium or assay buffer using two separate tips of Flying Reagent Dispenser (FRD, Aurora Discovery, San Diego, CA). The assay plates were incubated at 37C and 5% CO2 for 24hr. For viability read, after 23hr of compound treatment, 1uL of CellTiter-Fluor reagent (Promega Corporation, Madison, WI) was added to each well of the assay plates using Flying Reagent Dispenser (FRD, Aurora Discovery, San Diego, CA) and incubated the assay plates at 37C for 1hr. The fluorescence signal was quantified using a ViewLux plate reader (Perkin Elmer, Shelton, CT).
# Potency means the concentration at half of the fitted maximal effect.
Compound,Potency,"viability change, negative = cytotoxic"
Nc1ccc(NC(=O)c2ccc(N)cc2)cc1,inactive,–
CC1=CC[C@@H]2C[C@H]1C2(C)C,–,-2.9% [at 19 µM]
CO[C@@H]1[C@@H](OC)[C@H](C)[C@@](O)(CC(=O)O)O[C@H]1[C@H](C)[C@H]1O[C@@]2(CC[C@@](C)([C@H]3CC[C@@](C)([C@@H]4O[C@@H]([C@H]5O[C@](C)(O)[C@H](C)C[C@@H]5C)C[C@@H]4OC4C[C@H](OC)[C@@H](OC)[C@H](C)O4)O3)O2)C[C@H](O)[C@H]1C (stereo not given in full),3.76 µM (active),–
COC(=O)CC(C(C)=O)C(=O)OC (stereo not given),inactive,–
O=C(Nc1ccc(C(=O)O)c(O)c1)c1ccccc1,inactive,–
O=C(O)c1ccc(O)cc1O,inactive,–
CNCc1ccc(NC(=O)c2c[nH]c3c2C(=O)CCC3)cc1,inactive,–
CC(C)(C(=O)c1cccnc1)c1cccnc1,inactive,–
CC(O)Cn1cnc2c1c(=O)n(C)c(=O)n2C (stereo not given),inactive,–
Cc1ccccc1S(N)(=O)=O,inactive,–
CC(=O)OC(C)C[N+](C)(C)C (stereo not given),inactive,–
O=C(NS(=O)(=O)/C=C/c1ccccc1)c1ccc(F)cc1Cl,inactive,–
CCN(CC)CCNC(=O)c1cc(Cl)c(N)cc1OC,inactive,–
O=NN(CCCl)C(=O)NCCCl,inactive,–
CCN(CC)C(=O)N1CCN(C)CC1,inactive,–
C1CCCCC1,inactive,–
CC(CN(CCN(CC(C)OCCO)CC(C)OCCO)CC(C)OCCO)OCCO (stereo not given),inactive,–
CC(C)COC(=O)COc1cc(Cl)c(Cl)cc1Cl,inactive,–
CCCCCCCCCCCC(=O)OCC(O)CO (stereo not given),inactive,–
C=CCOC(=O)COCCC(C)C,inactive,–

Compound,Potency,"viability change, negative = cytotoxic"
CCC(CO)(CO)CO,inactive,–
Cc1oc(=O)oc1COC(=O)[C@@H]1N2C(=O)[C@@H](NC(=O)[C@H](N)c3ccccc3)[C@H]2SC1(C)C,inactive,–
CC(=O)NNC(C)=O,inactive,–
CC1=C2[C@@H]([C@H](C)CC[C@H]2/C=C(\C)C(=O)O)[C@H](O)C1,inactive,–
COc1cc(NS(=O)(=O)c2ccc(N)cc2)nc(C)n1,inactive,–
O=C(Oc1ccccc1)c1ccc2ccccc2c1O,inactive,–
Cc1ccc(N(CCO)CCO)cc1,inactive,–
CCNc1nc(N)nc(Cl)n1,inactive,–
Nc1nc(-c2ccc([N+](=O)[O-])cc2)cs1,inactive,–
O=C(O)CCS,inactive,–
CNS(=O)(=O)c1cc(C(=O)N2CCC(CCN3C4CCC3CC(n3c(C)nc5ccccc53)C4)(c3cccc(F)c3)CC2)c(Cl)cc1F (stereo not given),inactive,–
CC(C)COC(=O)c1ccc(O)cc1,inactive,–
Cc1cn([C@H]2C[C@H](F)[C@@H](CO)O2)c(=O)[nH]c1=O,inactive,–
C=C(C)c1ccccc1,inactive,–
CC[C@H]1OC(=O)[C@H](C)[C@@H](O[C@H]2C[C@@](C)(OC)[C@@H](O)[C@H](C)O2)[C@H](C)[C@@H](O[C@@H]2O[C@H](C)C[C@H](N(C)C)[C@H]2O)[C@](C)(O)C[C@@H](C)/C(=N\OCOCCOC)[C@H](C)[C@@H](O)[C@]1(C)O,8.07 µM (active),–
COc1cc(C(C)=O)ccc1OCCCN1CCC(c2noc3cc(F)ccc23)CC1,inactive,–
O=C(CCS)OCC(COC(=O)CCS)(COC(=O)CCS)COC(=O)CCS,inactive,–
COC(=O)c1sccc1S(N)(=O)=O,inactive,–
CCN(Cc1cccc(S(=O)(=O)O)c1)c1ccc(C(=C2C=CC(=[N+](CC)Cc3cccc(S(=O)(=O)O)c3)C=C2)c2ccccc2S(=O)(=O)[O-])cc1,17.3 µM (active),–
ClC1=C(Cl)C1(Cl)Cl,inactive,–
